According to the supplement of paper PMC11628255, “Interference of metal ions on the bioluminescent signal of firefly, Renilla, and NanoLuc luciferases in high-throughput screening assays” (Frontiers in Chemistry, 2024):
± gives the standard deviation of the averaged measurements.

Test system: firefly luciferase (FLuc)
Experiment: residual bioluminescent signal relative to negative control without GSH; higher = less interference (more residual luciferase signal)
Settings: screening conditions buffer
Protocol: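 Selected metal salts at 3-4 concentrations tested on purified FLuc, NLuc or RLuc in screening buffer with 0, 0.2 or 2 mM glutathione added; 10 min enzyme pre-incubation at RT, luminescence 10 min after substrate. Signal normalised to negative control without GSH (% N_VALUE); triplicate wells.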

[1] = metal salt concentration 1 mM, glutathione 0 mM
[2] = metal salt concentration 1 mM, glutathione 0.2 mM
[3] = metal salt concentration 1 mM, glutathione 2 mM

Work on [Cl][Fe]([Cl])[Cl] [iron(III) chloride] yielded a residual bioluminescent signal (metal salt concentration 0.0001 mM, glutathione 0 mM) of 89.7 ± 5%, a residual bioluminescent signal (metal salt concentration 0.0001 mM, glutathione 0.2 mM) of 66.3 ± 5.5% and a residual bioluminescent signal (metal salt concentration 0.0001 mM, glutathione 2 mM) of 0.338 ± 0.22%. It also gave a residual bioluminescent signal (metal salt concentration 0.0047 mM, glutathione 0 mM) of 51.2 ± 3.8%, a residual bioluminescent signal (metal salt concentration 0.0047 mM, glutathione 0.2 mM) of 36.4 ± 2.5% and a residual bioluminescent signal (metal salt concentration 0.0047 mM, glutathione 2 mM) of 0.483 ± 0.17%. For the same compound, the residual bioluminescent signal (metal salt concentration 0.02 mM, glutathione 0 mM) was 1.11 ± 0.084%, the residual bioluminescent signal (metal salt concentration 0.02 mM, glutathione 0.2 mM) was 0.87 ± 0.14% and the residual bioluminescent signal (metal salt concentration 0.02 mM, glutathione 2 mM) was 0.725 ± 0.43%. For the same compound, the residual bioluminescent signal [1] was 1.06 ± 0.36%, the residual bioluminescent signal [2] was 0.628 ± 0.47% and the residual bioluminescent signal [3] was 0.29 ± 0.14%.
Work on [Cl][Fe][Cl] [iron(II) chloride] yielded a residual bioluminescent signal (metal salt concentration 0.2 mM, glutathione 0 mM) of 98.6 ± 7.2%, a residual bioluminescent signal (metal salt concentration 0.2 mM, glutathione 0.2 mM) of 85.2 ± 7.9% and a residual bioluminescent signal (metal salt concentration 0.2 mM, glutathione 2 mM) of 0.483 ± 0.3%. For the same compound, the residual bioluminescent signal (metal salt concentration 0.26 mM, glutathione 0 mM) was 2.17 ± 0.52%, the residual bioluminescent signal (metal salt concentration 0.26 mM, glutathione 0.2 mM) was 0.87 ± 0.25% and the residual bioluminescent signal (metal salt concentration 0.26 mM, glutathione 2 mM) was 0.387 ± 0.3%. It also gave a residual bioluminescent signal [1] of 0.58 ± 0.29%, a residual bioluminescent signal [2] of 0.556 ± 0.31% and a residual bioluminescent signal [3] of 0.531 ± 0.22%.
